Experimental findings from PubChem BioAssay AID686976 (The Scripps Research Institute Molecular Screening Center, 2013) are described below.

In all, about 1,900 compounds went through this assay and about 320 (17%) were called active. Not all results are given here. Unmarked numbers belong to inactive results. No stated cut-off is given here; in the data, active means inhibition above about 30%; inactive means the rest.

The test system of this experiment is CCHF virus ovarian tumor domain protease (vOTU, L protein). In words: CCHFV vOTU protease inhibitors, confirmation, biochemical, Pep-AMC substrate, fluorescence (AID 686976). The note with it: Recombinant CCHFV vOTU, at 11.5 µM, stronger effect = higher value.
`CCCCCC(=O)N1C[C@H](O)[C@@H](n2cc(COC(=O)c3ccccc3)nn2)C[C@@H]1c1ccc(C)cc1`: the inhibition (commonly the relative decrease from the control value, in per cent) was 7.84%.

On to `Cc1ccc(S(=O)(=O)/N=C2\C=C(NS(=O)(=O)c3ccc(C)cc3)C(=O)c3ccccc32)cc1`, for which the inhibition is 38.1% (active). Then `CC1=NN(c2ccc(Cl)c(C(=O)O)c2)C(=O)/C1=C/c1ccc(-c2ccccc2[N+](=O)[O-])o1`, with 5.11%; and `COc1ccc(S(=O)(=O)/N=C2\C=C(NS(=O)(=O)c3ccccc3)C(=O)c3ccccc32)cc1`, with 33% (active). The same measure for `CCOC(=O)N1CCC(c2cc(=O)n(-c3ccccc3)[nH]2)CC1`: -6.72%; for `CCN(CC(=O)Nc1c(F)cccc1F)C(=O)c1cnc(C)cn1`: 2.27%.

Consider `O=C(Nc1cccc(S(=O)(=O)N2CCCCC2)c1)c1ccc2c(c1)OCO2`, for which the inhibition is -5.32%. The same measure for `COC(=O)[C@]12C[C@H](CC(=O)NCc3ccc(C)o3)C(=O)N(CCC3=CCCCC3)C1=C[C@H](C(C)(C)C)O[C@@H]2C`: 9.58%; for `CCOC(=O)c1c(C)[nH]c2c1-c1ccccc1C(=O)C2=O`: 98.7% (active).

Regarding `Cc1oc2c(c1C(=O)N1CCOCC1)C(=O)c1ccccc1C2=O`, the inhibition is 41% (active).

`Cc1nnc(SC(C)C(=O)Nc2ccc(S(=O)(=O)NC3CCCCC3)cc2)s1` (centres undefined): the inhibition was -7.87%.

With `CC(=O)N(C1=C(Cl)C(=O)c2ccccc2C1=O)c1ccc(C(=O)O)cc1`, the inhibition was 101% (active). The same measure for `COc1ccccc1N=Nc1c(O)[nH]c(=S)[nH]c1=O`: 30.5% (active); for `Cc1cccc(C)c1NC(=O)CNC(=O)c1c(C)nn(-c2ccccc2)c1C`: -17.8%. The same measure for `NC1=CC(=O)C(=O)c2cccnc21`: 95.4% (active); for `Cc1cc(C(=O)N/N=C/c2ccc(O)c([N+](=O)[O-])c2)c(C)n1-c1ccc(F)cc1`: 8.57%; for `COc1cccc(NC(=O)C(=O)c2cn(CC(=O)N3CCOCC3)c3ccccc23)c1`: 0.94%. `O=C(NCc1ccc(F)cc1)c1cc(C2CCCCN2C(=O)C2CCCCC2)on1` (centres undefined): the inhibition was -10.2%. Then `COc1ccc2c(c1)c(=Cc1ccc(N(C)C)cc1)c1cc(-c3ccccc3)[n+](C)n12`, with -15.8%; and `O=C1NC(c2ccc(-c3ccccc3[N+](=O)[O-])o2)C(C(=O)c2ccc(Cl)cc2)C(O)(C(F)(F)F)N1` (centres undefined), with 34.9% (active). The same measure for `COc1cc(NC(=O)COC(=O)c2ccc([N+](=O)[O-])s2)cc(OC)c1OC`: 81.3% (active); for `Cc1ccc(CSc2nc(-c3ccccc3)c(C#N)c(=O)[nH]2)cc1`: 13.2%. Consider `Cc1cc(OC(C)C(=O)Nc2ccc(S(=O)(=O)Nc3onc(C)c3C)cc2)cc(C)c1Cl` (centres undefined), for which the inhibition is 12.3%.

`CN(C)c1ccc(N/C=C/C(=O)C(F)(F)F)cc1`: the inhibition was 5.61%.
